Experiments:
Assay in all cases: PBM binding z-score (relative to random genomic background probes); higher = stronger binding; sequences stand for … in GC…GCGATTGACAGCGTAGAATGAAGG
[1] = tested on: RARb homodimer (NR concentration 270 nM)
Summary of the method: (§1)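 Each nuclear receptor dimer, without ligand, was incubated for 1 h on custom Agilent 4×180K protein-binding microarrays. Binding was detected with antibodies against each partner (one per run), and scanned fluorescence was regression-normalized. The binding z-scores are referenced to random human genomic background probes.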

[2] = tested on: RARg:RXRa (NR concentration 270 nM, RXRa partner concentration 90 nM)
Summary of the method: as §1

[3] = tested on: RARg homodimer (NR concentration 270 nM)
Summary of the method: as §1

[4] = tested on: RXRa DBDmut IVT, anti-RXR (DBD mutation: RXRa K156A/R161A, NR concentration 90 nM)
Summary of the method: as §1

[5] = tested on: RXRa homodimer (NR concentration 180 nM)
Summary of the method: as §1

[6] = tested on: THRa:RXRa (NR concentration 90 nM, RXRa partner concentration 90 nM)
Summary of the method: as §1

[7] = tested on: THRa homodimer (NR concentration 90 nM)
Summary of the method: as §1

[8] = tested on: VDR homodimer (NR concentration 270 nM)
Summary of the method: as §1

[9] = tested on: VDR:RXRa (NR concentration 270 nM, RXRa partner concentration 90 nM)
Summary of the method: as §1

Sequence	PBM binding z-score [1]	PBM binding z-score [2]	PBM binding z-score [3]	PBM binding z-score [4]	PBM binding z-score [5]	PBM binding z-score [6]	PBM binding z-score [7]	PBM binding z-score [8]	PBM binding z-score [9]
CACACTAGGTCAAAGGTCAAAGTCGAGCCAACCA	5.42	9.01	7.38	3.45	10.4	4.85	2.4	4.12	
CGTCCAAGGTCATAGGAGTTCAGTGAAGACAGAT	4.79	6.25	6.57	4.22	6.23	4.71	2.7	5.97	
TCGAGTAGGTTACGGGGGCAATCAGGGATGAAGA	2.12	3.25	2.36	1.52	2.73	3.4	0.675	2.03	
CGAACTAGGTCACAGGACAGTGAAAGGCGACGTA	3.12	4.25	4.96	1.61	3.27	2.86	0.815	0.381	
CCCCGGAGGACAGAAGGTCAGAGCTGTCCGCTTT	3.7	3.27	3.26	-0.968	1.78	2.21	0.211	0.277	
ATAGAAAGGTCGAAGGTGAGTATACCCACCCGAA	2.36	4.23	3.8	0.55	4.9	2	0.0452	0.757	
TATACAGGGTCTAAGGCCAGAGTACGAATGTCGA	0.78	0.921	1.04	0.336	0.544	1.05	0.535	1.12	
CGAACTAGGTCAAAGGACAGTTAAAGGCGACGTA	3.01	4.13	4.51	1.67	3.1	2.49	0.41	0.768	
CGAACTAGGTCAAAGGACAGTGCAAGGCGACGTA	3.1	3.95	4.42	1.15	3.24	2.57	0.81	0.767	
CGAACTAGGTCATAGGACAGTGAAAGGCGACGTA	2.66	3.62	3.88	1.21	3.11	2.64	0.357	0.417	
CGTCCAAGGTCAATGCTAGGTCACTGAAAGCATT	5.18	7.94	6.93	3.59	5.56		3.87	3.43	5.55
CGTCCAAGGTCAAAGGTCAGGGAAGAGATGACGG	5.58	9.1	8.2	3.54	10.4		2.92	3.13	6.71
GCTGCAAGGTCAACTGATGGTCAGCTAAAGCTCG	4.71	7.17	7.04	3.75	5.7	4.18	2.31	2.53	
TAGCCTAGGTCAGATCGGGCGAGTATACGCTATA	2.27	2.7	3.68	-0.51	1.44	3.15	-0.0987	-0.405	
CCTTACGGGTCGCTGACAGGTTATAGCATTTGGA	1.02	2.45	1.01	0.55	1.78	0.913	-0.259	0.138	
CGTCAAAGTTCAACTAAGGTAACGTATAGCACGC	4.33	5.92	6.62	4.32	4.78	5.26	1.89	4.37	
CGTCTAAGGTCAGCAGGTCAGTGAAAGCGACGTG	5.24	6.82	7.53	3.01	6.01	4.47	3.96	1.86	
CCTACTGGGCCATTCAGAGGTCATCGATCATATG	4.27	4.89	3.64	0.733	4.44	3.34	1.72	3.03	
CGAACTAGGTAAAGGACAGTGAATCTCCGCACGC	0.899	0.243	0.583	0.0169	0.286		-0.0591	-0.21	-0.323
AGTAAAAGTTCACTAGGTAACGTAAGATTCAGCT	3.39	4.08	4.93	4.22	3.39	1.8	0.341	3.76	
CCCACTGGGCCATTCAGAGGTCATTGATCATATG	4.3	4.48	3.31	0.382		3.43	1.52	3.25	4.02
CCGAGTAGGTTACGAGGCGGCATTCAGTGCGAAT	0.155	0.238	0.173	0.159	0.329		-0.252	-0.284	
ACTAGGTGGTCAGCTGAGGTCACACACAATTCGG	4.47	4.04	4.46	0.949	4.06		5.08	2.8	
CAAACTAGGTCAAAGGTCAAAGTAGAGCCAACCA	5.2	8.91	7.32	2.8	10.3		1.79	2.99	6.71
CAAACTAGGTCACCGTAAGGTCAAAGTCCGCATG	5.88	8.26	7.64	2.47	6.67		5.45	4.19	
CGTCCAAGGTCAGAGAGGTCATTGAATGCCGAGT	5.86	6.66	6.96	3.6	6.75		3.35	7.43	
CCTAGCAGGCCAATCGGGGTCACTCAAGGCTTGA	3.66	4.43	3.43	1.12	6.01		2.35	4	5.36
CAAACTAGGTCACAGAGGTTAAAGTCCGTGCGTA	4.34	5.36	5.64	2.38		4.12	2.1	3.13	6.72

From the supplement of paper PMC6555819
